Drawing on article PMC12864922, “TDP-43 directly inhibits mRNA accumulation in neurites through modulation of mRNA stability”, this text covers binding signal for 13 molecules.

Over roughly 9,900 sequences, “r (bound/input frequency ratio)” has its median near 0.7; the highest 2% begin near 6.5. This excerpt belongs to a sample that is enriched for the highest values.

The labels stand for the following.
B1: ENSMUSG00000032194.344|Kank2 (ssRNA)
RNA: GGGAGUUCUACAGUCCGACGAUCGCUUCGAUAUCCGCAUGCUAAACACCCACCAGUCUCUCCUCUCCUUCCCGCUAUACUCCAGUUUUCUUUCUACUCUGUGACCACGGUACAUCCAUGAAGACAGUGUUACACGUAAAUGAAGUAUUCUUUUCUUGUAAUCAUAUUUUAGAAAGUAAAAGGACUUAAUAAAGCUACAAAUAAAAACAUUGCCUCGUGUCUGUUUGUUCUCCUUCUUUUUAGGCUAGCCUUGAACUCCUGAUCCUCCUGCCUUCCAUCUCCCAAGUGCUGGGAUGACAGGCACCUCUUGCGGUCGCACUAGUGUGGAAUUCUCGGGUGUCAAGG
B2: ENSMUSG00000004113.341|Cacna1b|1:8;11:16 (ssRNA)
RNA: GGGAGUUCUACAGUCCGACGAUCGCUUCGAUAUCCGCAUGCUACACACACAAGCACACAUCAGCAAGUGGCUAUUGUCAACCAUAGGGCUAUGCAACAAAAGACACAUUACUAGAAACAAAACACAAGACCACCACUUGGUCUAGGGUUUCAGCAUGAUUGUGACCAAACCUUUUAUAGAAUUUCCUUAUACAAAGGCACAAUACCCUGAAACUUUAACAGAGUAUUUUAUUCCAGUAGGGUAAAAUUAAACGGGACUCUUGGACUGCGCAUGUGACUGCACCCACGUUGCAACAGAGAAGGACUCUUGCGGUCGCACUAGUGUGGAAUUCUCGGGUGUCAAGG
B3: ENSMUSG00000061578.75|Ksr2 (ssRNA)
RNA: GGGAGUUCUACAGUCCGACGAUCGCUUCGAUAUCCGCAUGCUAAUGGAACCAGAAACAAUACACCUGCUCCGUUGUCAAGGCUUCUAGGCCAAGGUCAGGGUAGGGAGGUGGGGUGGGUUAAACUUGCAAACAUCUGAUUUUAGAGGUCCCAUUCCAAGAUGGAAGUCACCGGUUGCCGCUGAGCACACAAUUCUGAAGGACAGUAGGCAGUCCUGCAGGUCUUUUUUAGCACAGGGCCUCUCUGGGGACCAGUCCCUGGCCUUCACCCUUCUCCCAUUUUGUAAGAACACUGUUCUAACUCACUCUUGCGGUCGCACUAGUGUGGAAUUCUCGGGUGUCAAGG
B4: ENSMUSG00000034801.114|Sos2 (ssRNA)
RNA: GGGAGUUCUACAGUCCGACGAUCGCUUCGAUAUCCGCAUGCUACCCCAGGUGAUCAGCAGCAUUGCUUCCUCGGCUCCCCAGUGCUGCCCUAGGCCAGUAUAAAGACUCUGUAUUGCACUGUAGACUCUGCUAGCAGACGGCACUGAGAGGAGCCAGCGCUCGAGGGCGUUCUCACGCCUGACUGAUAGAUACCUUUUUAGGGUGAUGAACUUACACAGAUGCAGAAGAUAUGGGGUGGUGGUCCUGGGUUUUAACCCUCUGACCGUCUUCUAGCUUCUAAUUUUGUUUGGUUUUUACAUCUACUCUUGCGGUCGCACUAGUGUGGAAUUCUCGGGUGUCAAGG
B5: ENSMUSG00000061578.1547|Ksr2|98:102 (ssRNA)
RNA: GGGAGUUCUACAGUCCGACGAUCGCUUCGAUAUCCGCAUGCUAUUUAUAAAGUUUUCUACACUUCUCAAAAAAAAAAAUAUUUCUAACCUUGGCUGUUGGACAGUCUGUGAGCCUGUGAGCCGGCAAGCCUGUUGUUUCUACACAUUAGUGCAAUGUUAGUGAGAAUCCAGUGUCUGAGUUAUUAAUGCCAAUAAAGAAUUUGAGAAUUACUGCAUCCGCUGCUGUCACUCCAGGUCAGAACUCUGCUGUUGUCUGUUGGAUGGAAGGAAGCUCCAGAGUGAGGAACAAUGGUUGCUAACUGCCUCUUGCGGUCGCACUAGUGUGGAAUUCUCGGGUGUCAAGG
B6: ENSMUSG00000022095.37|Fam160b2|125:129 (ssRNA)
RNA: GGGAGUUCUACAGUCCGACGAUCGCUUCGAUAUCCGCAUGCUAACCUCACCUGUUGACCCCACGAGCUGAGGUUUCAAGGAGGUGCUGGCUCCUAAGGCAGUGGUAUUCUUGGAGCCUUUUAGAGGAGCUAGAGGAUGGCCAGUGAGCGCCUAGAUGCUGCCCUGCAACACAUGCGUGACUAUCUCUGCUAUAUUGUGACCAGGGCCACAACAUGAGACAACUCCAGGGGCCAGGGAGAUGAACUGCUGUCUUUGAGGCUGGCUAAAAAAACAAUCCAGUCCAGAGAGAUGGGGAGGGGGGGACUCUUGCGGUCGCACUAGUGUGGAAUUCUCGGGUGUCAAGG
B7: ENSMUSG00000032194.151|Kank2|256:260 (ssRNA)
RNA: GGGAGUUCUACAGUCCGACGAUCGCUUCGAUAUCCGCAUGCUAACUUCUAGAAAUACUUUCAGACCUACAGACAAAAAAGAAAAAAGGCCAUUCCGGAGUGACUCCCAGCAUCACAGCCCAGAACCUCCUCCUCAAAGGAGAGUAAACAGAGACUGUGAUACUGACCAAGUACAGGCGCUCGCUAUGAAGCCCAUAUGUUCCUGAUUAAGAGCUGGCUGGCCUCAGAGCACUCCCAGAACUAGCUUAAAGUGACAGGCUUUGCUGAAAUCCAAAGGGACAAAAGAGUAGUUUUAUGUUACACACUCUUGCGGUCGCACUAGUGUGGAAUUCUCGGGUGUCAAGG
B8: ENSMUSG00000029028.13|Lrrc47|42:46;48:52;64:69;71:75;77:81;93:98;100:104;106:110;127:131;143:148;150:154;166:170;173:177;179:183;195:200;202:206;223:227;229:233 … (ssRNA)
RNA: GGGAGUUCUACAGUCCGACGAUCGCUUCGAUAUCCGCAUGCUACCCUCCCCACGUGACUGUGGUCCGCUGACAGGCUCCUGUAGCACACGCACACCUGUAGGUGUCACACACGCACACGCACACCUGUAGGUGUCACACACGCACACGCACACCUAUAGGUAUCUGUGGCACACCUGUAGGUGUCACACACGCACACCUGUAGGUGUCACACAAGCACACGCACACCUGUAGGUGUCACACACGCACACCUAGGUGUCUGUAUAGCACACGCACACCUGUAGAUGUCACACAAGCAUACGGUGCUCUUGCGGUCGCACUAGUGUGGAAUUCUCGGGUGUCAAGG
B9: ENSMUSG00000029028.11|Lrrc47|54:58;60:64;76:81;83:87;89:93;105:110;112:116;118:122;139:143;155:160;162:166;178:182;185:189;191:195;207:212;214:218;235:239;241:2 … (ssRNA)
RNA: GGGAGUUCUACAGUCCGACGAUCGCUUCGAUAUCCGCAUGCUACCUGAUCACCCUCCCUCCCCACGUGACUGUGGUCCGCUGACAGGCUCCUGUAGCACACGCACACCUGUAGGUGUCACACACGCACACGCACACCUGUAGGUGUCACACACGCACACGCACACCUAUAGGUAUCUGUGGCACACCUGUAGGUGUCACACACGCACACCUGUAGGUGUCACACAAGCACACGCACACCUGUAGGUGUCACACACGCACACCUAGGUGUCUGUAUAGCACACGCACACCUGUAGAUGUCUGUGCUCUUGCGGUCGCACUAGUGUGGAAUUCUCGGGUGUCAAGG
B10: ENSMUSG00000029028.12|Lrrc47 (ssRNA)
RNA: GGGAGUUCUACAGUCCGACGAUCGCUUCGAUAUCCGCAUGCUACACCCUCCCUCCCCACGUGACUGUGGUCCGCUGACAGGCUCCUGUAGGUGUGGGUGUGCUGUAGGUGUCUGUGUGGGUGUGGGUGUGCUGUAGGUGUCUGUGUGGGUGUGGGUGUGCUAUAGGUAUCUGUGGGUGUGCUGUAGGUGUCUGUGUGGGUGUGCUGUAGGUGUCUGUGUAGGUGUGGGUGUGCUGUAGGUGUCUGUGUGGGUGUGCUAGGUGUCUGUAUAGGUGUGGGUGUGCUGUAGAUGUCUGUGUAGGUACUCUUGCGGUCGCACUAGUGUGGAAUUCUCGGGUGUCAAGG
B11: ENSMUSG00000029028.13|Lrrc47 (ssRNA)
RNA: GGGAGUUCUACAGUCCGACGAUCGCUUCGAUAUCCGCAUGCUACCCUCCCCACGUGACUGUGGUCCGCUGACAGGCUCCUGUAGGUGUGGGUGUGCUGUAGGUGUCUGUGUGGGUGUGGGUGUGCUGUAGGUGUCUGUGUGGGUGUGGGUGUGCUAUAGGUAUCUGUGGGUGUGCUGUAGGUGUCUGUGUGGGUGUGCUGUAGGUGUCUGUGUAGGUGUGGGUGUGCUGUAGGUGUCUGUGUGGGUGUGCUAGGUGUCUGUAUAGGUGUGGGUGUGCUGUAGAUGUCUGUGUAGGUAUGGGUGCUCUUGCGGUCGCACUAGUGUGGAAUUCUCGGGUGUCAAGG
B12: ENSMUSG00000029028.12|Lrrc47|48:52;54:58;70:75;77:81;83:87;99:104;106:110;112:116;133:137;149:154;156:160;172:176;179:183;185:189;201:206;208:212;229:233;235:23 … (ssRNA)
RNA: GGGAGUUCUACAGUCCGACGAUCGCUUCGAUAUCCGCAUGCUACACCCUCCCUCCCCACGUGACUGUGGUCCGCUGACAGGCUCCUGUAGCACACGCACACCUGUAGGUGUCACACACGCACACGCACACCUGUAGGUGUCACACACGCACACGCACACCUAUAGGUAUCUGUGGCACACCUGUAGGUGUCACACACGCACACCUGUAGGUGUCACACAAGCACACGCACACCUGUAGGUGUCACACACGCACACCUAGGUGUCUGUAUAGCACACGCACACCUGUAGAUGUCACACAAGGUACUCUUGCGGUCGCACUAGUGUGGAAUUCUCGGGUGUCAAGG
B13: ENSMUSG00000029028.11|Lrrc47 (ssRNA)
RNA: GGGAGUUCUACAGUCCGACGAUCGCUUCGAUAUCCGCAUGCUACCUGAUCACCCUCCCUCCCCACGUGACUGUGGUCCGCUGACAGGCUCCUGUAGGUGUGGGUGUGCUGUAGGUGUCUGUGUGGGUGUGGGUGUGCUGUAGGUGUCUGUGUGGGUGUGGGUGUGCUAUAGGUAUCUGUGGGUGUGCUGUAGGUGUCUGUGUGGGUGUGCUGUAGGUGUCUGUGUAGGUGUGGGUGUGCUGUAGGUGUCUGUGUGGGUGUGCUAGGUGUCUGUAUAGGUGUGGGUGUGCUGUAGAUGUCUGUGCUCUUGCGGUCGCACUAGUGUGGAAUUCUCGGGUGUCAAGG

In this experiment the target is TDP-43 (Homo sapiens, UniProt Q13148 1-414). In words: RNA Bind-n-Seq with designed 260-mer pool; 25 mM Tris-HCl, 150 mM KCl, 3 mM MgCl2, BSA (printed 500 mg/mL), 20 units/mL SUPERase IN; pH not stated; 500 nM RNA pool, 1 h, 4 C; TDP-43 5, 50, 500 nM; high values mean tight binding. The conditions noted are these: protein: recombinant; tags: SBP (GST cleaved off with PreScission; pGEX-GST-SBP). The gist of the method: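 Binding (R) is the ratio of each oligo's mapped-read-normalized abundance in the bound fraction to its abundance in the input. To obtain it, SBP-tagged recombinant TDP-43 (5, 50 or 500 nM) on streptavidin beads was incubated with 500 nM of an in vitro-transcribed 260-nt 3′ UTR oligo pool for 1 h at 4 °C in 25 mM Tris-HCl, 150 mM KCl, 3 mM MgCl2, BSA and SUPERase IN. The RNA retained after washing was released with biotin, then reverse transcribed, amplified by PCR and sequenced.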
Sequence of TDP-43 (Q13148 whole entry): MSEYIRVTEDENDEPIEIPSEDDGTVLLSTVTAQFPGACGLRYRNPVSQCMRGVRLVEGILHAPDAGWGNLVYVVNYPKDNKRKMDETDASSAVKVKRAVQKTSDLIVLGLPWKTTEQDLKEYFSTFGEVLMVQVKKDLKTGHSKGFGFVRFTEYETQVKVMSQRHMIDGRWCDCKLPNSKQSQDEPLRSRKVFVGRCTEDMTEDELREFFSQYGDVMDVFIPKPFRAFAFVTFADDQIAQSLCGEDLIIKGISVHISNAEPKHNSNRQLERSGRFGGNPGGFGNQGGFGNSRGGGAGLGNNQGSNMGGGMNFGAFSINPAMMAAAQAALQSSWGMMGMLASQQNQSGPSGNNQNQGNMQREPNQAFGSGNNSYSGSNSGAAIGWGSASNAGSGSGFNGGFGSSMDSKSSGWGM
On to B1, for which the binding signal is 0.585 R (bound/input frequency ratio).

For the molecule B2, the binding signal was 0.234 R (bound/input frequency ratio).

Take B3: the binding signal was 0.151 R (bound/input frequency ratio).

B4: the binding signal was 0.44 R (bound/input frequency ratio).

Regarding B5, the binding signal was 0.38 R (bound/input frequency ratio).

For B6, the binding signal was 1.26 R (bound/input frequency ratio).

In the case of B7, the binding signal was 0.163 R (bound/input frequency ratio).

Regarding B8, the binding signal is 1.01 R (bound/input frequency ratio).

As for B9, the binding signal was 1.45 R (bound/input frequency ratio).

Take B10: the binding signal was 5.27 R (bound/input frequency ratio).

Turning to B11, the binding signal is 7.14 R (bound/input frequency ratio).

Turning to B12, the binding signal was 1.21 R (bound/input frequency ratio).

Turning to B13, the binding signal was 7.32 R (bound/input frequency ratio).
